Screens from PubChem BioAssay.
The list is not random: actives were taken first. Their share in the collection is about 5.8%.
TRPV1 PAM = human TRPV1 potentiation; Q8NER1; TRPV1-expressing cells, Fluo-8 calcium influx, capsaicin EC20 potentiation; potentiation, % at 8.33 µM; actives 0.02% (n = 320,000); AID 540277; in the data active = potentiation above about 80%; inconclusive = between about 30% and that limit; note: 0% is about no effect
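TRPV1-expressing cells were cultured overnight at 35.5C and loaded with Fluo-8 calcium dye for 40 to 90 min at room temperature. After a 10 s baseline, compound was added and calcium influx was read kinetically for 3 min (ex 480/em 520 nm).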
uPA surface inh = cell surface uPA generation inhibition; AID 540303; cell surface uPA generation assay, qHTS; actives 0.31% (n = 330,000); Potency, µM (highest dose often 38.3 µM), without a hit: top-dose activity change, negative = inhibition, actives largely listed as inhibitors; active = well fitted inhibition curve with a large enough effect; inconclusive = small, poorly fitted or top-dose-only effect; inactive = no such curve, though single readings can be large or run the other way; tested in mouse RAW 264.7 cells; note: potency is the fitted concentration of half-maximal effect; % is set by controls: 0 for no effect and ±100 for the full control effect; nearly all actives have a fitted effect of over 55% in size
TRPV1 ag = human TRPV1 agonism; Q8NER1; TRPV1-expressing cells, Fluo-8 calcium influx, agonist mode; activation, % at 8.33 µM; actives 0.19% (n = 320,000); AID 540275; in the data active = activation above about 80%; inconclusive = between about 30% and that limit; note: 0% is about no effect
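Cells expressing TRPV1 were dye-loaded with Fluo-8 and read kinetically: 10 s baseline, 3 min after compound (agonist portion), then 2 min after EC20 capsaicin (allosteric enhancer portion). Calcium-bound dye fluorescence at 480/520 nm.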
Gal4-VP16 FLuc = Gal4-VP16 reporter inhibition counter-screen; Drosophila S2 Gal4-VP16 UAS-luciferase, luminescence, 20 h; Potency, µM (doses to about 53.6 µM), for inactives: top-dose activity, negative = inhibition, usual class: inhibitors; actives 3.5% (n = 310,000);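 note: Gal4-VP16 expression switched on by copper sulfate through the metallothionein promoter; potency is the fitted concentration of half-maximal effect; % is set by controls: 0 for no effect and ±100 for the full control effect; nearly all actives have a fitted effect of over 50% in size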
RORgamma inh = ROR gamma (mouse) transcription inhibition | actives 5.4% (n = 310,000) | AID 2551 | P51450 | Drosophila S2 Gal4-RORgamma UAS-luciferase reporter, 20 h | Potency, µM (doses to about 53.6 µM), without a hit: top-dose activity change, negative = inhibition, most hits filed as inhibitors; note: potency is the fitted concentration of half-maximal effect; % is set by controls: 0 for no effect and ±100 for the full control effect; nearly all actives have a fitted effect of over 60% in size
Target sequence (P51450 whole entry, looked up, the tested form may be a part): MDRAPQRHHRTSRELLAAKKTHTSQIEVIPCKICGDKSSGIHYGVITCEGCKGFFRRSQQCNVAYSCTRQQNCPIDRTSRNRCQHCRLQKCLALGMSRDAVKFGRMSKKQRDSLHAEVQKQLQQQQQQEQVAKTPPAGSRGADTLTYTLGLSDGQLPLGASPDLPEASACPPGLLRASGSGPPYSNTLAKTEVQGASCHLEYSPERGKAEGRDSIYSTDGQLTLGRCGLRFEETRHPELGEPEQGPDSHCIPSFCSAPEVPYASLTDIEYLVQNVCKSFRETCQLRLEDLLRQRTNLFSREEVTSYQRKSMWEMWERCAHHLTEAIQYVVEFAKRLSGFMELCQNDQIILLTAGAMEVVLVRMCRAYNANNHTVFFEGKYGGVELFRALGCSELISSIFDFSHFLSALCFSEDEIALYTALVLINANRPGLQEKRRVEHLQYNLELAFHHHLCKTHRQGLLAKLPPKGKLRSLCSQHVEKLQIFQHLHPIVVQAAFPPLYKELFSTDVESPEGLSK
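Stable Schneider cell line, Gal4 DNA-binding domain fused to ROR gamma, UAS-luciferase. Cmpd 1 hr RT → CuSO4 700 uM final → 20 hr RT → luciferase reagent 10 min → luminescence.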
Starred values were filed as active, the others as inactive; u = inconclusive; x = no result shown; [ ] = remark or other dose. Unless noted, calls come from the whole dose curve; as a rule, active = well fitted curve in the direction sought with a large enough effect; inconclusive = small, poorly fitted or top-dose-only effect, or another doubt; inactive = no such curve, though single readings can be large; an effect the other way counts as inactive or inconclusive.

SMILES	TRPV1 PAM	uPA surface inh	TRPV1 ag	Gal4-VP16 FLuc	RORgamma inh
CN(C)c1ncnc2ccc(-c3ccc4c(c3)OCO4)cc12	x	x	x	-3%	-3%
COC(=O)Cc1ccc(NC(=S)N2CCN(c3cc(Cl)ccc3C)CC2)cc1	-8	3%	0	u	13µM*
Cc1cc(C)cc(NC(=S)NCCN2CCOCC2)c1	x	-3%	x	x	x
CN1CCN(c2ccccc2NC(=O)c2ccc([N+](=O)[O-])o2)CC1	u	4.5µM*	3	u	u
Oc1ccc2ccccc2c1-c1sc(Nc2ccccc2)n[n+]1-c1ccc(F)cc1	-14	-1%	6	-13%	-7%
Cc1onc(-c2ccccc2Cl)c1C(=O)NC(C)c1ccccc1 (stereo unspecified)	-14	11%	8	-19%	-24%
O=C(NCc1ccccc1)c1cccnc1Sc1ccccc1	11	-1%	-6	8%	18%
O=C(/C=C/c1ccccc1Cl)c1ccccc(=O)c1O	13	-6%	0	5.6µM*	3.5µM*
CC1=NN(C(C#N)c2ccccc2C)C(C)(C)C1 (stereo unspecified)	9	4%	-3	0%	8%
O=C(Oc1cccc2cccnc12)c1ccco1	22	-2%	0	4µM*	1.6µM*
COc1ccc(CCNc2c([N+](=O)[O-])ncn2C)cc1OC	7	-2%	0	-1%	7%
CC(C)CCNC(=O)C(C)N(C(=O)c1snc(C(N)=O)c1N)c1cnc2ccccc2c1 (stereo unspecified)	-5	1%	1	2%	u
Cc1cccc(-c2noc(-c3cc4ccccc4oc3=O)n2)c1	x	-2%	x	u	0.89µM*
N#C/C(=C(O)\C=C\c1ccccc1)c1nc2ccccc2[nH]1	19	3%	-2	-21%	2µM*
Cc1ccc(CNC(=O)c2cc3c(C)nc4ccccc4c3o2)cc1	0	u	20	18µM*	41%
O=C(CCc1ccccc1)Nc1ccccc1C(=O)NCc1ccco1	-2	3%	6	4%	u
O=C(Nc1ccc(OC(F)F)cc1)c1ncc(Cl)c(Cl)c1Cl	-12	-1%	8	-15%	5µM*
Cc1csc(NC(=O)c2ccc(N3CCCC3=O)cc2)n1	14	2.8µM*	-10	u	2.5µM*
Cc1csc(NC(=O)C(F)(F)F)n1	-5	-1%	-1	-3%	-2%
Cc1ccc(C2=NN(C(=O)CCl)C(c3ccco3)C2)o1 (stereo unspecified)	-11	-16%	0	u	11µM*
COc1ccccc1CN=Cc1[nH]c2ccc(Br)c(Cl)c2c1O	-14	3%	0	11µM*	-101%
Cc1nc([N+](=O)[O-])c(Br)n1CC(=O)c1ccc(F)cc1	13	-13%	-2	-14%[10 µM]	7.9µM*
NC(CS)C(=O)O (stereo unspecified)	x	x	x	-3%	-18%[10 µM]
Cc1cc(C)c(C#N)c(SCc2cn3c(C)cccc3n2)n1	-24	-2%	u	u	11µM*
CC(C)C[C@@H](CC(=O)N[C@@H](CCC(=O)O)CC(=O)O)NC(=O)[C@@H]1CNCC[C@H]1NC(=O)C[C@@H](NC(=O)C[C@H](Cc1c[nH]c2ccccc12)NC(=O)[C@@H]1CCCC[C@H]1N)C(C)C	x	x	x	-11%	20%
SMILES	TRPV1 PAM	uPA surface inh	TRPV1 ag	Gal4-VP16 FLuc	RORgamma inh
O=C1NC2(CCCCC2)Cc2ccccc21	15	-4%	2	5%	21%
Cc1ccc(NC(=S)Nc2nc(CC(=O)Nc3ccccc3)cs2)cc1	x	x	x	5.6µM*	1.4µM*
COc1ccc(C2NN=C(c3ccc(C)cc3)S2)cc1 (stereo unspecified)	2	u	6	7.1µM*	u
COc1ccccc1NC(=S)N(CCN1CCOCC1)Cc1ccccc1F	-11	-2%	9	-22%	-21%
Cc1cc(C)n2nc(C(=O)NCc3ccccc3)cc2n1	18	x	-2	-8%	13%
Oc1ccc(Cl)cc1C1=NNC(c2ccc(Cl)cc2)C1 (stereo unspecified)	0	-4%	16	16µM*	8.9µM*
Cc1cccc(NC(=S)N2CCN(c3ccc(F)cc3)CC2)c1	-13	-2%	6	u	8.9µM*
CCOC(=O)N1CCN(C(=O)C2CCCN(S(=O)(=O)c3c(C)cc(C)cc3C)C2)CC1 (stereo unspecified)	-16	19%	15	x	x
CNC(=O)c1csc(-c2ccncc2)n1	-10	-5%	2	9%	42%
NC(=O)CSc1nnc(Cn2cnc3ccccc32)o1	4	15%	-1	-20%[10 µM]	28%
COCc1nnc(NC(=O)c2ccc(S(=O)(=O)N(C)c3ccccc3)cc2)o1	-3	u	-1	2.5µM*	1.6µM*
O/N=C/c1ccc2cccc(O)c2n1	u	15%	-7	u	11µM*
O=S1(=O)N=C(N/N=C/c2cccs2)c2ccccc21	3	-1%	3	0.5µM*	0.89µM*
COc1ccccc1CNC(=S)NC1CCCCC1	-20	-3%	u	10µM*	2.2µM*
Nc1c(C(=O)c2ccccc2)sc2nsc(SCCN3CCOCC3)c12	-5	-13%	106*	u	-4%
C=CCn1c(-c2cccnc2)n[nH]c1=S	-4	6%	-4	-9%	13%
COc1cc([N+](=O)[O-])cc(/C=N\NC(=O)C2COc3ccccc3O2)c1O (stereo unspecified)	3	-14%	0	3.2µM*	0.45µM*
COc1ccc2nc(Nc3sc4c(c3C(N)=O)CCCC4)sc2c1	-10	-6%	-2	3.5µM*	1.4µM*
COC(=O)Cc1ccc(NC(=S)N2CCCC(C)C2)cc1 (stereo unspecified)	-5	-1%	0	11µM*	13µM*
COc1cc(/C=C/C(=O)O)ccc1OCc1ccccc1C#N	5	10%	-3	u	-8%
